Source: PubChem BioAssay
Measles CPE = protection of cells from measles virus; hit rate 1.5% among 140,000; protection (pct of control), % at 4 µM; Measles virus-infected cells, CPE protection, absorbance; in the data active = protection mostly above about 24%, no sharp cut-off; inactive = mostly below about 26%
cytoskel mod = cytoskeleton assembly modification; HUVEC TNFa F-actin phalloidin imaging, high content; inhibition, % at 2 µM; hit rate 0.18% among 91,000; AID 836;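 active = inhibition above the batch mean plus 3 SD and confirmed as a hit by visual image inspection, cut at about 30% in these data, passing the limit was not always enough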
* hit, by the source's call; . = not tested or not shown. A selection: hits, their analogues and other compounds. The true share with any hit is near 1.5%.

SMILES | Measles CPE | cytoskel mod
OCc1nc2ccccc2n1CC(O)COc1ccccc1 (stereo unspecified) | 29* | 9
O=C(Oc1ccc2c3c(c(=O)oc2c1)CCC3)c1ccccc1[N+](=O)[O-] | 8 | .
COc1ccc(OC(=O)CN2C(=O)C3C4CCC(C4)C3C2=O)cc1 (stereo unspecified) | 13 | .
CN(C(=O)c1ccccn1)c1nnc(-c2cccnc2)s1 | 25 | 3
COc1cc(NC(=O)COC(=O)Cc2ccc(-c3ccccc3)cc2)cc(OC)c1 | 13 | .
CCc1sc(NC(=O)c2cc3ccccc3oc2=O)nc1-c1cccs1 | 3 | .
O=C(CSc1nnc(-c2cccs2)n1-c1ccccc1)N1CCOCC1 | 38* | 12
O=C1SC(SC(=Nc2ccccc2)Nc2ccccc2)C(=O)N1c1ccccc1 (stereo unspecified) | 4 | .
O=C(Nc1ccccc1)C(=O)Nc1ccccn1 | 27* | 8
COc1ccc(CCNC(=O)COc2ccc(S(=O)(=O)NC(C)C)cc2Cl)cc1OC | 6 | 1
CN(C)C(=O)CSc1nnc(Cc2ccc([N+](=O)[O-])cc2)o1 | 6 | 1
C=CCn1c(COc2ccccc2F)nnc1SCCN1C(=O)c2ccccc2C1=O | 2 | .
O=C(O)CCCNC(=O)c1cccc(C(=O)NCCCC(=O)O)n1 | 11 | .
COc1ccccc1OCCn1c(C(C)O)nc2ccccc21 (stereo unspecified) | 76* | 24
O=c1oc2ccccc2c2c1ncn2-c1ccccc1 | 2 | -7
COc1ccc(-c2c(C#N)c(N)nc3c2CCCCCC3)cc1OC | 42* | .
COC(=O)c1ccc(Sc2ccccc2NS(=O)(=O)c2ccc(OC)cc2)nc1 | 15 | -1
CCc1ccc(NC(=O)C(=O)NNC(=O)COc2cccc(OC)c2)cc1 | 5 | .
C=CCOC(=O)CCC(=O)Nc1cccc2ccccc12 | 17 | .
CCn1ncc(CNC(=O)C2(C)CC2(Cl)Cl)c1C (stereo unspecified) | 29 | .
O=C(N/N=C/c1cccs1)c1ccccn1 | 42* | 15
COc1ccccc1NC(=O)CCn1c(=O)sc2ccccc21 | 51* | 17
C=CCOc1ccc(/C=N/N2C(=O)C(CC(=O)Nc3ccc(F)cc3F)SC2=NC)cc1 (stereo unspecified) | 1 | .
Cc1ccc(NC(=O)CSCC(N)=O)cc1C | 40* | -11
COc1cccc(-n2c(CN3CCN(c4ccccc4)CC3)nc3ccc([N+](=O)[O-])cc3c2=O)c1 | 8 | .
SMILES | Measles CPE | cytoskel mod
S=C(NCCCN1CCOCC1)Nc1ccc(Cl)c(Cl)c1 | 10 | .
CC1(C)CC(CC(=O)Nc2ccc([N+](=O)[O-])cc2)C(=O)O1 (stereo unspecified) | 35* | -6
COc1ccc(CCn2c(=O)[nH]c3cc(C(=O)NCCN4CCOCC4)ccc3c2=O)cc1OC | 8 | -12
Cc1nn(-c2ccc(F)cc2)c(Cl)c1/C=C(\CCC(=O)O)c1nc2ccccc2s1 | 32* | -7
CCOC(=O)c1[nH]c(=O)[nH]c1COC(=O)c1cc2ccccc2o1 | 40* | 7
Cc1cc(/C=C2/C(=O)NN(c3ccccc3)C2=O)c(C)n1-c1ccc(O)cc1 | 20 | .
COc1ccc(CNC(=O)CCCc2ccccc2)cc1 | 31* | .
COc1ccc(CCNC(=O)CCn2c(=O)[nH]c3cc(OC)c(OC)cc3c2=O)cc1OC | 2 | -16
CC(=O)NC(Cc1ccccc1)C(=O)OCC(=O)c1ccc(F)cc1 (stereo unspecified) | 4 | .
CCCCC(CC)CNC(=O)CCS(=O)(=O)c1cccc2nsnc12 (stereo unspecified) | 3 | .
COc1ccc(NC(=O)CCNS(=O)(=O)c2ccc3c(c2)c(=O)n(C)c(=O)n3C)c(OC)c1 | 19 | .
O=C(/C=C/c1cccc(Cl)c1)c1nc2ccccc2[nH]1 | 58* | -22
CCN(CC)S(=O)(=O)c1ccc(OC)c(NC(=S)Nc2cccc(C)c2C)c1 | 45* | .
Cc1cc(Cl)ccc1Oc1nccc(N(C)C)c1C#N | 76* | -8
Cc1ccc(/C=C/C(=O)Nc2nnc(C)s2)o1 | 20* | .
NS(=O)(=O)c1ccc(CCN=Cc2ccccc2O)cc1 | 4 | .
O=C(CSc1nnnn1C1CCCCC1)NCc1ccccc1 | 26 | 7
CC(=O)NCCCNc1ccc([N+](=O)[O-])cc1 | 6 | .
O=C(Nc1nnc(SCC(=O)N2CCOCC2)s1)c1ccccc1 | 4 | .
O=C(NC(=S)N1CCc2ccccc21)c1ccccc1Br | 13 | .
Cc1ccc(CNC(=O)CCc2c(C)nc3ncnn3c2C)cc1 | 3 | -22
CC(C)C(c1nnnn1C(C)(C)C)N1CCC(Cc2ccccc2)CC1 (stereo unspecified) | 6 | .
Cc1ccccc1CSc1nc(-c2ccccc2)cc(=O)[nH]1 | 21 | .
Cc1ccc(NC(=O)CN2C(=O)CSC2=O)cc1 | 3 | -8
CN(C)c1ccc(C=C2C(=O)OC(C)(C(C)(C)C)OC2=O)cc1 (stereo unspecified) | 19 | 27
COc1cc(/C=C/C(=O)OCC(=O)NCc2cccs2)ccc1OCC#N | 25 | .
CCc1cc2c(nc1CC)CCN(CC/C(C)=N/O[C@@H](C)c1cc(-c3c(C)cc(C)cc3C)no1)C2 | 25* | .
COc1c([N+](=O)[O-])c(=O)n(-c2ccccc2)c2ccccc12 | 3 | .
